26 compounds from PubChem BioAssay AID651599 (National Center for Advancing Translational Sciences (NCATS), 2012) can be followed below.

Records with an inconclusive call do not appear. Unmarked numbers belong to inactive results. Activity calls are given as the source filed them. Calls come from the whole dose curve; as a rule, active = well fitted inhibition curve with a large enough effect; inconclusive = small, poorly fitted or top-dose-only effect; inactive = no such curve, though single readings can be large or run the other way.
% is set by controls: 0 for no effect and ±100 for the full control effect; potency is the fitted concentration of half-maximal effect.

The target in this assay is Tumor susceptibility gene 101 protein (Homo sapiens) (UniProt Q99816). The assay is described as follows: qHTS Assay for Iinhibitors of HIV-1 Budding by Blocking the Interaction of PTAP/TSG101: Hit Validation in TR assay. Conditions: Tsg101 binding domain + Texas Red-labeled PTAP peptide, fluorescence polarization, 20 min; series mostly up to 57.5 µM; activity change, negative = inhibition: at the top concentration. The source says: Stages of the HIV-1 replication cycle, specifically virus assembly and release, provide underexploited targets for the development of novel antiviral inhibitors. The late stages of HIV-1 replication are mediated by the Gag precursor protein, Pr55Gag. Expression of Pr55Gag is both necessary and sufficient for the production of virus-like particles from Gag-expressing cells. The Gag protein hijacks key host proteins involved in endocytic machinery of the host cell to promote endosomal processing and viral budding. The budding process requires a direct interaction between a […] (PTAP) motif in the p6 domain of Gag and the cellular endosomal sorting protein known as Tsg101. In this way, the Gag PTAP motif promotes the host cells to recruit viral particles to the plasma membrane where the new viral particles are released, effectively turning the host cells into viral factories. A fluorescence anisotropy assay has been developed to quantitatively measure the PTAP-Tsg101 interaction which can be used to screen for inhibitors of this interaction.
Sequence of Tumor susceptibility gene 101 protein (Homo sapiens) (Q99816 whole entry, looked up, the tested form may be a part): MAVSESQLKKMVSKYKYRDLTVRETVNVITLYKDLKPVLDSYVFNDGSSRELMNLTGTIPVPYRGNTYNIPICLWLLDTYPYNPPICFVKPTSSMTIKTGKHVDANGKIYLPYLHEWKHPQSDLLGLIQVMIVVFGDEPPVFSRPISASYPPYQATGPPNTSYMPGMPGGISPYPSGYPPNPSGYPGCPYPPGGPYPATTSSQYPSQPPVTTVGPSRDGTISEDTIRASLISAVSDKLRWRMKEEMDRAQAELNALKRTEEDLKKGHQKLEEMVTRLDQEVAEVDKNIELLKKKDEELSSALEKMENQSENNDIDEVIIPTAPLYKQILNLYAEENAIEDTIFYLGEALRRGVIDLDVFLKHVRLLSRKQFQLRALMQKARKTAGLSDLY
This hit validation assay is similar to the primary assay but uses the Texas Red label instead of FITC.
NIH Molecular Libraries Probe Production Network [MLPCN]
NIH Chemical Genomics Center [NCGC]
PI Name: Dr. Eric Freed, NCI
Two uL of the Tsg101 binding domain in buffer (10 mM HEPES pH 7.5; 0.15 M NaCl, 0.01% Tween 20; 3 mM EDTA;0.1 mM TCEP) was dispensed into Greiner black MB 1536-well plates (final concentration 10 uM). Then, 23 nL of compounds or DMSO were delivered to each well using a pin tool. Finally, 2 uL of a TR-labeled peptide containing the PTAP motif (1) in the same buffer was dispensed (50 nM final concentration) and the binding was allowed to proceed for 20 min. at r.t. Fluorescent polarization was determined using TR excitation and polarized emission filters on a Perkin Elmer Viewlux.
Keywords: Tsg101, PTAP, Gag, HIV, fluorescent polarization, MLSMR, MLPCN, NIH Roadmap, qHTS, NCGC
Consider `CC1=NCCc2c1[nH]c1cc(O)ccc21`, for which the “activity change, negative = inhibition” value was 14.7%. For `CC1=C[C@@H]2c3cccc4[nH]cc(c34)C[C@H]2N(C)C1`, the “activity change, negative = inhibition” value is -10.5%. Consider `CC(C)C[C@H]1C(=O)N2CCCC2[C@]2(O)O[C@](NC(=O)[C@@H]3C=C4c5cccc6[nH]cc(c56)CC4N(C)C3)(C(C)C)C(=O)N12` (stereo partly specified), for which the “activity change, negative = inhibition” value was 11.2%. Consider `Nc1ccc2ccc3cccc[n+]3c2c1`, for which the Potency is 16.3 µM (active). As to `C#CCN1C(=O)S/C(=C\c2ccc(N3CCOCC3)cc2C)C1=O`, the “activity change, negative = inhibition” value was -9.29%. Turning to `Nc1ccc2nonc2c1[N+](=O)[O-]`, the “activity change, negative = inhibition” value is -5.71%. On to `CCOC(=O)C1CCCN(c2ccc([N+](=O)[O-])c3nonc23)C1` (stereo unspecified), for which the “activity change, negative = inhibition” value was -2.58%. For `O=c1cc(C(F)(F)F)c2cc3c4c(c2o1)CCCN4CCC3`, the “activity change, negative = inhibition” value is 12.3%. As to `C=CCN1CCC2(C)c3cc(O)ccc3CC1C2C` (stereo unspecified), the “activity change, negative = inhibition” value was -6.86%. Consider `CN1Cc2c(c(C#N)c(N)n(C)c2=S)CC1(C)C`, for which the “activity change, negative = inhibition” value is 24.8%. As for `CC(C)C[C@H]1C(=O)N2CCC[C@H]2[C@]2(O)O[C@](NC(=O)[C@@H]3C=C4c5cccc6[nH]cc(c56)C[C@H]4N(C)C3)(C(C)C)C(=O)N12`, the “activity change, negative = inhibition” value was 23.6%. In the case of `N#CC(C#N)=Cc1ccc(-c2ccccc2F)o1`, the “activity change, negative = inhibition” value was -14.9%. `COc1cccc2c1C(=O)c1c(O)c3c(c(O)c1C2=O)CC(O)(C(C)=NO)CC3OC1CC(N)C(O)C(C)O1` (stereo unspecified): the “activity change, negative = inhibition” value was -4.88%. For the compound `CN1CCN(c2ccc([N+](=O)[O-])c3no[n+]([O-])c23)CC1`, the “activity change, negative = inhibition” value was -24.5%. The same measure, in the same setting: the result for `O=C1NC(=O)N(c2ccc(F)cc2)C(=O)/C1=C/c1ccc2c(c1)CCCN2Cc1ccccc1` reads 2.12%. Still for that read-out and setting: as for `Nc1cc2nc3ccccc3nc2cc1N`, the figure is -20.2%; as for `CCN(CC)C(=O)Cn1cc(C=C2C(=O)N(C)C(=O)N(C)C2=O)c2ccccc21`, -8.32%; as for `CN1CC=C2C(C#N)=C(N)C(C#N)(C#N)C(c3ccncc3)C2C1` (stereo unspecified), -13.5%.

With `CCN(CC)c1ccc(N=Cc2c(O)n(-c3ccc(OC)cc3)c(=O)[nH]c2=O)cc1`, the “activity change, negative = inhibition” value was 2.78%. Consider `Cc1cc(N2CCCC2)ccc1C=C(C#N)C#N`, for which the “activity change, negative = inhibition” value is 61.5%. Regarding `CCOC(=O)c1c(/N=C/c2c(O)n(-c3ccccc3F)c(=S)[nH]c2=O)sc2c1CCCC2`, the “activity change, negative = inhibition” value was -9.37%. For `O=[N+]([O-])c1ccc(NCc2ccccc2)c2nonc12`, the “activity change, negative = inhibition” value is -2.23%. With `CN1/C(=C\C=C2C(=O)NC(=S)NC2=O)C(C)(C)c2ccccc21`, the “activity change, negative = inhibition” value is 17%.

`N#CCN1CCN(c2ccc(C(F)(F)F)cc2)CC1`: the “activity change, negative = inhibition” value is -12.3%.

`CCOC(=O)[C@]1(C#N)[C@@H]2C=CC(C(C)=O)=CN2[C@@H](C(N)=O)[C@@H]1c1ccsc1`: the “activity change, negative = inhibition” value is 54.4%. Consider `COc1ccc(N2C(=O)NC(=O)/C(=C\c3cn(C)c4ccccc34)C2=O)cc1`, for which the “activity change, negative = inhibition” value was -82.3%.
